# Laboratory results: PubChem BioAssay (NCI)
# Several values for one entry are separate records, joined by “and”; a condition that tells them apart may be missing. Equal entries are not always repeated. About 83,000 compounds went through this panel and 20% of them were active in at least one assay; those are over-represented in the sample as a whole.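 Interpretation: 100, growth as untreated; towards 0, rising growth inhibition; 0, no net growth; 0 to -100, cell death. Compounds scoring below 10 were considered active.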 A number with no mark means an inactive call. Activity calls are given as the source filed them.
# Tested on: 786-0 renal
# Assay: NCI-60 one-dose screen, 48 h (100 = growth as untreated, 0 = no growth, -100 = all killed)
# Settings: 10 µM unless noted
row,SMILES,growth
1,Cc1ccc2c(n1)C(=O)C(Cl)=C(Nc1ccc(C#N)cc1)C2=O,80.4%
2,CC(C)(O)c1cncc(-c2ccc3ncc(C#N)c(N4CCc5cc(F)c(Cl)cc54)c3c2)c1,8.75% (active)
3,O=c1c2ccccc2cc2n1CCN=C2c1ccccc1,96.8%
4,O=C(CN1CCN(c2cc(=O)[nH]c3ccc(F)cc23)CC1)N(c1ccccc1)c1ccccc1,96%
5,CCc1cc(OC(=O)N2CCC(N3CCCCC3)CC2)ccc1Nc1cc(-c2ccc(-n3cccn3)cc2)[nH]n1,58%
6,CCCC/C(=C\c1ccc(O)c(O)c1)C(=O)NC(Cc1ccccc1)C(=O)C(=O)NCCc1ccc(OC)cc1 (stereo not drawn),104%
7,CN(C)c1ccc(-c2cc(-c3c[nH]c4ccccc34)nc(N)c2C#N)cc1,17.5%
8,COc1cc(C(=O)c2cc(C(C)=O)c3ccc(C)cn23)cc(OC)c1OC,50.5%
9,CCOC(=O)c1ccccc1NC1=C(Cl)C(=O)c2nc(C)ccc2C1=O,104%
10,CN(C)S(=O)(=O)c1ccc(-c2nc(C(Cl)Cl)nc3cc(-c4ccccc4)nn23)cc1,90.6%
11,CN1CCN(c2ccc(Nc3nc(NCCCNS(=O)(=O)c4ccc(Cl)cc4)c4sccc4n3)cc2)CC1,-43.2% (active)
12,O=C1[C@@H]2Cc3c([nH]c4ccccc34)[C@H](c3ccc(Cl)cc3)N2C(=O)CN1C1CCN(Cc2ccccc2)CC1,68.1%
13,CN1CCN(CCNc2nc(-c3cccc(NS(=O)(=O)c4cccc5c(N(C)C)cccc45)c3)cs2)CC1,60.8%
14,C#C[C@]1(O)CC[C@H]2[C@@H]3CC=C4c5sc(Nc6ncccc6C)nc5CC[C@]4(C)[C@H]3CC[C@@]21C,-56.2% (active)
15,CC(=O)N(O)CCCCCNC(=O)CCC(=O)N(O)CCCCCNC(=O)CCC(=O)N(O)CCCCCN(CCCCCCCCCC[P+](c1ccccc1)(c1ccccc1)c1ccccc1)CCCCCCCCCC[P+](c1ccccc1)(c1ccccc1)c1ccccc1,21.5%
16,O=C1Nc2ccccc2/C1=N\c1nnc(-c2ccccc2)o1,108%
17,CCCCCCCCCC(=O)NC(C)(C)C(=O)N1CCC[C@H]1C(=O)N[C@@H](CC(C)C)C(=O)N[C@@](C)(CC)C(=O)N[C@@H](CCC(N)=O)C(=O)N[C@H](CCC(N)=O)C(=O)NC(C)(C)C(=O)NC(C)(C)C(=O)N[C@@H](CCC(N)=O)C(=O)N[C@H](CC(C)C)C(=O)N[C@H](CO)CC(C)C,-82.1% (active) and -64.3% (active)

row,SMILES,growth
1,Fc1cccc(Cl)c1/C=N/Nc1nc(N/N=C/c2c(F)cccc2Cl)nc(N2CCCCC2)n1,28.3%
2,Cc1ccc(/C(N)=N/C(N)=N/c2nc3ccccc3s2)cc1,109%
3,CCc1cc2c(cc1Cl)nc1c(=O)[nH]c(=O)nc-1n2CCOCC(C)(C)C,81.1%
4,Cc1csc(/N=C(N)/N=C(\N)c2cccc(Br)c2)n1,97.3%
5,Brc1cccc(-c2cc(-c3cnc4c(c3)OCCO4)n[nH]2)c1,79%
6,CN(C)CC(=O)Nc1nc(-c2cccc(NS(=O)(=O)c3cccc4c(N(C)C)cccc34)c2)cs1,90.5%
7,O=C(/C=C/c1cc(Cl)ccc1Cl)Nc1ncc(Cc2ccc(Cl)cc2)s1,0.237% (active)
8,Nc1ncc(-c2ccc3ncnc(NCc4ccccc4)c3c2)cn1,31.3%
9,Cc1ccc(-c2cc3nc(C(Cl)Cl)nc(-c4ccc(S(=O)(=O)N(C)C)cc4)n3n2)cc1,97.9%
10,CCN(CC)CCOc1ccc(C(=C(c2ccccc2)C2CCCC2)c2ccc(OCCN(CC)CC)cc2)cc1,62.6%
11,COC(=O)c1cccc(NC2=C(Cl)C(=O)c3nc(C)ccc3C2=O)c1,98.2%
12,COc1cc(/C=N\NC(=O)c2ccc3nc(-c4ccc(Br)cc4)[nH]c3c2)cc(OC)c1OC,38.4%
13,NC1=NC2(CCCC2)N(c2ccc(S(=O)(=O)Nc3nccs3)cc2)C(N)=N1,105%
14,N#C/C(=N\Nc1ccc(F)cc1)C(=O)Nc1cc(-c2ccccc2)nn1-c1ccccc1,21.3%
15,Cc1ccc(S(=O)(=O)c2nc(-c3ccc(F)cc3)oc2S(C)(=O)=O)cc1,80.6%
16,CC(O)c1cccc(/C(N)=N/C(N)=N/c2nc3ccccc3s2)c1 (stereo not drawn),101%
